High-throughput results as filed in PubChem.
TEAD-YAP inh: TEAD-YAP interaction inhibition; HEK-TIYL cells, TEAD-Gal4/YAP UAS-luciferase luminescence; inhibition, % at 9.12 µM; 640,000 tested, 1.4% active; AID 1259422; in the data active means inhibition above about 32%;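 further: 0% = median of test compound wells and 100% = reference inhibitor wells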
MITF inh: inhibitors of human MITF; O75030; AID 1259374; 650,000 tested, 0.91% active; inhibition, % at 2.6 µM; AlphaScreen MITF homodimerization, bead proximity signal; in the data active means inhibition above about 50%;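 further: 0% = vehicle wells with protein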
FBW7 activator: activators of human E3 ligase FBW7. Q969H0. AlphaScreen FBW7–phospho-cyclin E peptide binding, activator screen. normalized activity (activation), % at 26.1 µM. 650,000 tested, 0.13% active; in the data active means normalized activity above about 1.9%;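 further: purified mutant Fbw7 with reduced substrate affinity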
GPR151 ag: activators of human GPR151. Q8TDV0. activation, % at 11.2 µM. AID 1508602. 650,000 tested, 1% active. PathHunter beta-arrestin GPR151 cells, luminescence; in the data active means activation above about 4.9%;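 further: 0% = median of compound wells and 100% = cells with positive control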
GPR151 confirm: human GPR151 activation, confirmation screen. shares compounds with GPR151 ag. GPR151 PathHunter beta-arrestin cells, luminescence, 90 min; % of EA-reagent control over plate median. activation, % at 11.2 µM. 6,700 tested, under 10 active. AID 1508609;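 active means mean percent activation across replicates above the confirmation screen cutoff of 4.91%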
GPR119 ag: counter-screen for GPR151 activators: effect on human GPR119; 6,700 tested, 0.3% active; GPR119 PathHunter beta-arrestin cells, luminescence, 90 min; 0 = compound-well median, 100 = enzyme-acceptor control; activation, % at 11.2 µM; shares compounds with GPR151 ag;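 active means mean percent activation in the counterscreen above 29.09%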;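 further: counterscreen on off-target GPR119 to flag nonselective hits from the GPR151 activator screen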
Target sequence (Q8TDV5 whole entry, looked up): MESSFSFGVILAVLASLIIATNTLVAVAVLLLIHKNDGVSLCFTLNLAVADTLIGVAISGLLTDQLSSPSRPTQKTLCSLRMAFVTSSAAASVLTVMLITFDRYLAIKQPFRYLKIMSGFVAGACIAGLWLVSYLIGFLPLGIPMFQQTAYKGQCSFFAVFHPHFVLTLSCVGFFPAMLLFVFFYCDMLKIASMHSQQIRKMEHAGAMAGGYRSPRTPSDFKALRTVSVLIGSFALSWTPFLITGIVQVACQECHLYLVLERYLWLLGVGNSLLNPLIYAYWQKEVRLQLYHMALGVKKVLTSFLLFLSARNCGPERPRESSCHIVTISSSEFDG
Numbers without * were called inactive; / = no result given; ! = a repeat was not active. Only some compounds are listed: those with a hit (about 3.5% of all), similar ones and a draw of the others.

SMILES	TEAD-YAP inh	MITF inh	FBW7 activator	GPR151 ag	GPR151 confirm	GPR119 ag
Cc1ccc2c(c1)cc(CN(CCc1ccccc1)C(=O)N1CCOCC1)c1nnnn12	2.9	22.1	0.1	5.2*	0.6	2.8
COc1ccc(Nc2cc(N3CCCC3)c3noc4c3c2C(=O)c2ccccc2-4)cc1	-9.7	2.4	0.1	-0.8	/	/
CN1CCC(=NNC(=O)c2c[nH]c3ccccc23)CC1	-6.7	5.3	0.0	-1.0	/	/
COCc1c(C(=O)OCC(=O)NNC(=O)c2cccs2)oc2ccccc12	1.8	-10.6	0.1	-0.9	/	/
COc1ccc(CCNC(=O)c2cc(Cl)ccc2[N+](=O)[O-])cc1	9.3	3.7	-0.3	5.1*	-0.2	-7.7
Cn1c(O)c(/C=N/c2sc3c(c2C#N)CCC3)c(=O)n(C)c1=O	1.3	-0.2	0.0	0.0	/	/
CCC(=O)Nc1cccc(NC(=O)COc2ccc([N+](=O)[O-])cc2)c1	3.3	7.7	0.0	12.4*	-0.1	-2.2
CN(CCc1ccccn1)Cc1ccc2c(c1)CN(Cc1cccc3nccnc13)CCO2	11.6	1.2	0.0	0.5	/	/
O=S(=O)(Nc1nc2ccc(S(=O)(=O)N3CCCCC3)cc2s1)c1ccccc1	3.4	19.2	0.1	5.3*	-0.7	-9.0
O=C1C2C3C=CC(C3)C2C(=O)N1c1ccc(Cl)c([N+](=O)[O-])c1 (configuration not stated)	1.2	2.0	-0.2	0.1	/	/
Nn1c(SCc2cc(=O)n3c(n2)sc2ccccc23)nnc1C1CC1	-4.0	20.8	0.1	0.9	/	/
Cc1ccc(-n2ncc3c(NCCCn4ccnc4)ncnc32)cc1C	-26.1	18.9	0.0	-1.1	/	/
O=C(c1cccc(OC2CCN(CC3CC=CCC3)CC2)c1)N1CCOCC1 (configuration not stated)	4.5	-1.0	0.0	0.2	/	/
C#CCn1c(=NC(=O)C2CC2)sc2cc(S(C)(=O)=O)ccc21	3.0	-12.5	0.5	6.5*	-0.7	1.0
Cc1nc2cc(C(=O)N3CCCC(N4CCOCC4)C3)ccc2n1-c1ccccc1 (configuration not stated)	-5.0	-10.4	0.2	10.9*	0.5	-6.4
O=C(COc1ccccc1F)N1CCCCC1	-25.2	9.8	-0.3	2.3	/	/
Cc1ccc([N+](=O)[O-])cc1NC(=O)c1ccccc1N(Cc1ccccc1)S(C)(=O)=O	-10.2	-3.0	0.0	0.8	/	/
CCOc1c(Cl)cc(C(=O)O)cc1OC	-1.3	-23.4	-0.2	6.4*	0.7	13.2
CC1=C(C(=O)O)N2C(=O)[C@@H](NC(=O)C(N)C3=CCC=CC3)[C@H]2SC1 (some centres not stated)	2.9	1.6	0.6	8.4*!	0.7	10.8
CCC(C)c1ccc(NS(=O)(=O)c2ccc(OC)c([N+](=O)[O-])c2)cc1 (configuration not stated)	-14.2	-7.6	-0.2	-0.1	/	/
OCCSc1ncnc2sc3c(c12)CCCC3	6.8	9.5	0.4	-0.9	/	/
COc1ccccc1/C=N/N=C1/NC(=O)C(CC(=O)Nc2cccc(C(C)=O)c2)S1 (configuration not stated)	-5.5	-5.1	-0.1	12.3*	1.3	19.8
Cc1cccc(C2C3=C(CC(C)(C)CC3=O)Nc3c2c(=O)n(C)c(=O)n3C)c1 (configuration not stated)	2.8	10.5	0.1	-0.4	/	/
Cc1cnc(C(=O)NCCN2Cc3ccccc3OC(c3ccccc3F)C2)cn1 (configuration not stated)	13.0	-3.1	-0.3	0.8	/	/
O=C(NCc1ccc(F)cc1)C(=O)Nc1cccc(Cl)c1	-6.3	-3.3	0.1	5.1*	2.7	-0.4
COc1ccccc1N/N=C(\C)c1ccc([N+](=O)[O-])o1	20.9	4.8	-0.2	5.7*	0.6	4.9
O=C(Nc1cccc(Cl)c1)O/N=C\c1ccncc1	-10.5	-0.7	0.0	5.2*	-0.7	2.0
CCOC(=O)/C(N=Nc1cc(Cl)c(OC)cc1OC)=C(\C)O	6.1	-3.0	0.2	4.9*	0.9	7.4
O=[N+]([O-])c1ccccc1OCCCCN1CCCC1	-0.5	12.8	0.1	0.1	/	/
COc1ccc(Nc2cc(-c3cncc(-c4cccs4)c3)nc(C)n2)cc1	2.2	5.4	-0.2	6.0*	-0.5	-10.7
